Source: PubChem BioAssay AID504467 (National Center for Advancing Translational Sciences (NCATS), 2011)
The campaign covered roughly 330,000 compounds. About 7,700 (2.3%) were called active. Entries that show only a call come without a potency. Roughly 26% stayed inconclusive and do not appear here. Calls come from the whole dose curve; as a rule, active = well fitted inhibition curve with a large enough effect; inconclusive = small, poorly fitted or top-dose-only effect, or effect the other way; inactive = flat fitted curve, though single readings scatter. For the sample, actives were picked, then their nearest neighbours and some compounds at random.

Experiment: qHTS screen for small molecules that inhibit ELG1-dependent DNA repair in human embryonic kidney (HEK293T) cells expressing luciferase-tagged ELG1; note: nearly all actives have a fitted effect of over 55% in size
Conditions: HEK293T ELG1-luciferase reporter, luminescence, 16 h, DNA damage induced by 5-fluorouridine; series mostly up to 46.1 µM
Outline: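 DMSO vehicle served as the neutral condition. Each well held 2,000 cells given 5-fluorouridine plus compound; after 16 hr at 37 °C/5% CO2, ONE-Glo was added and luciferase measured 30 min later.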
Potency is the fitted concentration of half-maximal effect.

SMILES | Potency
CC(C)(CNC(=O)c1ccc(Cl)c(S(=O)(=O)N2CCc3ccccc3C2)c1)N1CCOCC1 | 1.83 µM (active)
Cc1ccc(CNC(=O)c2cc(-c3ccccc3C)n(CC3CC(c4cccc([N+](=O)[O-])c4)=NO3)n2)cc1 (stereo not drawn) | inactive
Cc1cccc(C(=O)NCC(=O)OCC(=O)N2CC3(C)CC2CC(C)(C)C3)c1 (stereo not drawn) | inactive
CCCN(CC1CC1)C(=S)NC(=O)c1ccccc1Br | inactive
COc1ccc(C)cc1N(C(=O)Cn1nnc(-c2ccc(C)o2)n1)C(C(=O)NC1CCCC1)c1ccncc1 (stereo not drawn) | inactive
Cc1ccc(N2CCN(c3ccc([N+](=O)[O-])cn3)CC2)c(C)c1 | inactive
CCOc1ccccc1-c1cc(C(=O)N/N=C(\C)c2cccnc2)c2ccccc2n1 | inactive
Cc1ccc(C(=O)CN2C(=O)NC3(CCOc4ccccc43)C2=O)s1 (stereo not drawn) | inactive
CCc1nc(Nc2ccc3nccnc3c2)c2oc3ccccc3c2n1 | 2.59 µM (active)
COc1ccc(NC(=O)Cn2ncn3c(cc4ccccc43)c2=O)c(OC)c1OC | inactive
O=C(NCCCN1CCOCC1)c1cn(-c2ccccc2)nc1-c1ccc(F)cc1 | inactive
CCNC(=S)N(CCc1c(C)[nH]c2ccc(C)cc12)Cc1ccco1 | inactive
Cc1cccc(N2CCN(C(C)C(=O)N3CCc4ccccc43)CC2)c1C (stereo not drawn) | inactive
O=C(CSc1c2c(nc3ccc(Cl)cc13)CCCC2)NCc1ccco1 | inactive
CN(C)/N=C/c1cn(-c2ccccc2)nc1-c1cccnc1 | inactive
NC(=O)c1nsc(C(=O)N(CC(=O)NCc2ccc(F)cc2)Cc2ccco2)c1N | inactive
CCOC(=O)C1CCCN(C(=O)CSc2nnc3nc(C)cc(C)n23)C1 (stereo not drawn) | inactive
CCn1c(SCc2ccccc2)nc2c(c1=O)SCC2 | inactive
Cn1c(SCC(=O)N2CCCCC2)nc2c(c1=O)SCC2 | inactive
O=C1NC(Cc2ccc(O)cc2)c2nc3ccc(Cl)cc3c(=O)n2-c2ccccc21 (stereo not drawn) | inactive
Nn1c(SCC(=O)NC2CCCc3ccccc32)nnc1C1CC1 (stereo not drawn) | inactive
CC(Oc1ccc(F)cc1)C(=O)Nc1cc(S(=O)(=O)N2CCOCC2)ccc1N1CCN(C)CC1 (stereo not drawn) | inactive
COc1cccc(OC)c1C(=O)OCC(=O)/C(C#N)=C(\C)N | inactive
CCCc1nc2c([nH]1)C(c1cccnc1)C(C#N)=C(N)O2 (stereo not drawn) | inactive
O=C(c1ccc(Cl)c(S(=O)(=O)N2CCCCCC2)c1)N1CCN(c2ccc(O)cc2)CC1 | 20.6 µM (active)

SMILES | Potency
CCOC(=O)C1CCN(c2ncnc3c2c(-c2ccccc2)cn3-c2ccc(C)cc2)CC1 | 14.6 µM (active)
COc1ccc(CNC(=O)CN(C(=O)c2csnn2)c2cnc3ccccc3c2)cc1 | inactive
CN(C(=O)CN1C(=O)/C(=C/c2ccc(Cl)cc2)SC1=S)C1CCS(=O)(=O)C1 (stereo not drawn) | inactive
COc1ccccc1CNC(=O)[C@@H]1CCCN1C(=O)[C@@H]1Cc2ccccc2CN1C(=O)OC(C)(C)C | inactive
CC(C)(CNC(=O)Cc1ccc(Cl)cc1Cl)N1CCOCC1 | inactive
CCCN1CCn2c3c(c4cc(Br)ccc42)CCCC31 (stereo not drawn) | inactive
Cc1cccc(NC(=O)c2ccc(S(=O)(=O)N(C)c3ccccc3)cc2)n1 | 23.1 µM (active)
COc1ccc2oc(=O)cc(CN3CCOCC3)c2c1 | inactive
Cc1cccc(C(=O)NCCCN2CCCC2=O)c1 | inactive
COc1ccc(C(=O)NC2CCN(C(=S)Nc3ccccc3)CC2)cc1 | inactive
COc1ccc(CN(C)C(=O)Cc2c[nH]c3ccccc23)c(OC)c1OC | inactive
NC(=O)C1CCN(C(=O)c2cn(-c3ccccc3)nc2-c2cccnc2)CC1 | inactive
COc1ccc(-c2nn(-c3ccccc3)cc2C(=O)Nc2nc(CC(C)=O)ns2)cc1 | inactive
O=C(CN1C(=O)NC2(CCCC2)C1=O)Nc1cc(C(F)(F)F)ccc1N1CCOCC1 | inactive
O=C(CSc1nc2ccccc2s1)Nc1ccc(C(=O)O)cc1 | inactive
Cc1ccc(S(=O)(=O)N2CCC(C)CC2)cc1C(=O)NCc1ccccn1 | inactive
CN[C@H](C(=O)NC[C@H]1O[C@@H](n2cnc3c(N)ncnc32)[C@H](O)[C@@H]1O)[C@@H](C)OCc1ccccc1 | inactive
COc1ccc(CC(=O)NC2CCSc3ccccc32)cc1OC (stereo not drawn) | inactive
CCOC(=O)[C@@H]1[C@H]2COc3ccc(Br)cc3[C@H]2N2C(=O)N(c3ccc(C)cc3)C(=O)[C@@]12C | inactive
COc1ccc(C(C)=O)cc1COc1ccc(Cl)c(C)c1 | inactive
COCCN(CC(=O)Nc1ccccc1C)S(=O)(=O)c1ccc(S(=O)(=O)N2CCCC2)cc1 | inactive
CN(CC(=O)Nc1ccc(C(N)=O)cc1)S(=O)(=O)c1ccc2c(c1)OCCO2 | inactive
Cc1ccc(OCCC(=O)OCC(=O)N2c3ccccc3NC(=O)C2(C)C)cc1 | inactive
COc1ccc(-c2[nH]nc3c2C(c2ccncc2)C(C#N)=C(N)O3)cc1 (stereo not drawn) | inactive
O=C(CN1C(=O)c2ccccc2S1(=O)=O)NC1CCCCC1 | inactive

SMILES | Potency
COc1ccc(/C=C/C(=O)OCC(=O)NC2CCCCCC2)cc1OC | inactive
COc1ccc2[nH]c3c(c2c1)CCN1C(=O)C(CC(=O)NCCCN(C)C)C[C@H](C(=O)N2CCOCC2)[C@@]31CCC1CCCC1 (stereo partly drawn) | inactive
CCn1c(/C=C/c2ccc([N+](=O)[O-])o2)nc2ccccc2c1=O | 16.4 µM (active)
CNC[C@H](CC1CCCCC1)NC[C@H](NCCC1CCCC1)[C@H](C)O | inactive
Cn1c(SCC(=O)Nc2nccs2)nnc1-c1cccnc1 | inactive
CCOc1ccc(NC(=O)C2CCN(C(=O)N3CCOc4ccccc43)CC2)cc1 | inactive
Cc1ccc(S(=O)(=O)Nc2nc3ccccc3s2)cc1[N+](=O)[O-] | inactive
COc1ccccc1CNS(=O)(=O)c1cc(C(=O)NCc2ccccn2)c(Cl)cc1Cl | inactive
Cc1ccc(CNC(=O)Cn2cnc3c(NCc4ccccc4)ncnc32)o1 | inactive
CCOc1ccccc1NC(=S)NC(=O)CCc1ccccc1 | inactive
O=S(=O)(c1cccs1)N1CCN(CCOc2ccccc2)CC1 | inactive
CCc1ccc(S(=O)(=O)N/N=C\c2ccc([N+](=O)[O-])o2)cc1 | inactive
Cc1c(NC(=O)CN(C)CC(=O)Nc2ccc(F)c(F)c2F)c(=O)n(-c2ccccc2)n1C | inactive
C[C@H](NS(=O)(=O)c1ccc(Cl)cc1)C(=O)OCC(=O)N1CCOCC1 | inactive
COc1cc(C(O)c2nc3ccccc3n2C)cc(OC)c1OC (stereo not drawn) | inactive
CSc1nc(C)cc(SC(C(C)=O)C(=O)Nc2ccccc2)n1 (stereo not drawn) | inactive
Cc1cc(C)c(S(=O)(=O)N2CCCC2CNC(=O)c2ccc3c(c2)OCO3)c(C)c1 (stereo not drawn) | inactive
CN(Cc1nc2ccccc2s1)C(=O)c1ccc(F)cc1 | inactive
O=C(NCc1ccccc1)c1ccc(S(=O)(=O)Nc2cccc(C(F)(F)F)c2)cc1 | 13 µM (active)
CC(C)CN(C(=O)COC(=O)c1ccc2ccccc2c1)c1c(N)n(Cc2ccccc2)c(=O)[nH]c1=O | inactive
COc1ccc(C2=NS(=O)(=O)N(C)C(C(=O)N(C)Cc3ccccc3)=C2)cc1 | inactive
CCOCCCN(C)C1CCN(C(=O)c2oc3ccccc3c2NC(=O)Cc2cccc([N+](=O)[O-])c2)CC1 | inactive
Cc1nn(-c2ccccc2)c(C)c1NC(=O)COc1ccc(Cl)cc1Cl | 20.6 µM (active)
COc1cc(C(=O)OC(C)C(=O)NCC2CCCCC2)cc(NC(=O)c2ccco2)c1OC (stereo not drawn) | 11.6 µM (active)
COc1ccc(C(=O)OCC(=O)c2ccc(C)c(S(=O)(=O)N3CCOCC3)c2)cc1OC | 10.3 µM (active)

SMILES | Potency
CC(=O)c1c(C)[nH]c(C(=O)COC(=O)c2cccc(S(=O)(=O)N(C)c3ccccc3)c2)c1C | 18.4 µM (active)
COc1ccc2c(CN3CCN(S(=O)(=O)c4cccs4)CC3)cc(=O)oc2c1 | 23.1 µM (active)
CCN(c1ccccc1)S(=O)(=O)c1ccc(C(=O)Nc2nccs2)cc1 | inactive
COC(=O)c1c(NC(=O)C2CC(C)=C(C)CC2C(=O)O)sc2c1CCCCC2 (stereo not drawn) | inactive
COc1ccccc1N1CCN(C(=O)Cn2nnc(-c3cccs3)n2)CC1 | inactive
Cc1ccc(Nc2nc(N)nc(CN3CCN(Cc4ccccc4)CC3)n2)cc1Cl | inactive
O=C(O)c1cnn2c(C(F)(F)F)cc(-c3ccccc3)nc12 | inactive
CN1CCN(c2nc(Nc3ccc(O)cc3)nc3ccccc23)CC1 | inactive
CCC(C)N(C(=O)CSc1ncnc2c1cnn2-c1ccccc1)C1CCS(=O)(=O)C1 (stereo not drawn) | inactive
CCN(CC)P(=O)(Nc1ccc(SC(F)F)cc1)c1ccc(N(C)C)cc1NC(=O)c1ccco1 (stereo not drawn) | 7.3 µM (active)
O=C(CCCN1C(=O)c2cccc3cccc(c23)C1=O)N1CCN(Cc2ccc3c(c2)OCO3)CC1 | 2.31 µM (active)
Cc1cccc2cc(CN(C(=O)c3cccs3)c3ccccc3)c(=O)[nH]c12 | inactive
COc1ccc(C(=O)N2CCCCC2C(=O)Nc2ccc(-n3nc(C)cc3C)cc2)o1 (stereo not drawn) | inactive
O=C(O)c1ccccc1C(=O)Nc1nc(-c2ccccc2)cs1 | inactive
C=C(C)COc1ccc(-c2nc(N)ncc2-c2ccccc2OC)c(O)c1 | inactive
COc1ccc(CNC(=O)C(c2ccc(O)cc2)N(Cc2ccco2)C(=O)c2snc(C(N)=O)c2N)cc1 (stereo not drawn) | 6.51 µM (active)
COc1ccc(S(=O)(=O)N2CCCCC2)cc1NC(=O)COc1ccccc1 | inactive
COc1cccc(/C=N/Nc2cc(C)nc(-c3ccccc3O)n2)c1O | 5.8 µM (active)
COc1ccccc1NS(=O)(=O)c1ccc(C)c(C(=O)NNC(=O)c2csc(N3CCOCC3)n2)c1 | inactive
CN(CC(=O)Nc1ccc(F)cc1)CC(=O)Nc1ccc(Cl)c(S(=O)(=O)N2CCOCC2)c1 | 18.3 µM (active)
COc1cccc(CNS(=O)(=O)c2ccc3c(c2)N(C(C)=O)CCS3)c1 | inactive
O=C(NNS(=O)(=O)c1ccc([N+](=O)[O-])cc1)C1CCCCC1 | inactive
CCCOP(=O)(c1ccc(N(C)C)cc1)C(O)c1cc(OC)c(OC)c(OC)c1 (stereo not drawn) | inactive
